Screening results as filed in PubChem BioAssay.
ROC1-CUL1 inh: inhibitors of human ROC1-CUL1 ubiquitin ligase activity; E3 ubiquitin-protein ligase RBX1 (Homo sapiens) + Cullin-1 (Homo sapiens), P62877+Q13616; in vitro K48 di-Ub FRET, acceptor:donor ratio, 45 min; inhibition, % at 10 µM; 0.6% of 140,000 active; AID 1347404, 2020; in the data active = inhibition above about 25%
Target sequence (P62877 whole entry, looked up): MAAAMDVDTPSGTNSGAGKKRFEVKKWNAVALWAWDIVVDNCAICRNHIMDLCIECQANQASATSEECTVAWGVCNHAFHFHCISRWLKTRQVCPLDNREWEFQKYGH
Target sequence (Q13616 whole entry, looked up): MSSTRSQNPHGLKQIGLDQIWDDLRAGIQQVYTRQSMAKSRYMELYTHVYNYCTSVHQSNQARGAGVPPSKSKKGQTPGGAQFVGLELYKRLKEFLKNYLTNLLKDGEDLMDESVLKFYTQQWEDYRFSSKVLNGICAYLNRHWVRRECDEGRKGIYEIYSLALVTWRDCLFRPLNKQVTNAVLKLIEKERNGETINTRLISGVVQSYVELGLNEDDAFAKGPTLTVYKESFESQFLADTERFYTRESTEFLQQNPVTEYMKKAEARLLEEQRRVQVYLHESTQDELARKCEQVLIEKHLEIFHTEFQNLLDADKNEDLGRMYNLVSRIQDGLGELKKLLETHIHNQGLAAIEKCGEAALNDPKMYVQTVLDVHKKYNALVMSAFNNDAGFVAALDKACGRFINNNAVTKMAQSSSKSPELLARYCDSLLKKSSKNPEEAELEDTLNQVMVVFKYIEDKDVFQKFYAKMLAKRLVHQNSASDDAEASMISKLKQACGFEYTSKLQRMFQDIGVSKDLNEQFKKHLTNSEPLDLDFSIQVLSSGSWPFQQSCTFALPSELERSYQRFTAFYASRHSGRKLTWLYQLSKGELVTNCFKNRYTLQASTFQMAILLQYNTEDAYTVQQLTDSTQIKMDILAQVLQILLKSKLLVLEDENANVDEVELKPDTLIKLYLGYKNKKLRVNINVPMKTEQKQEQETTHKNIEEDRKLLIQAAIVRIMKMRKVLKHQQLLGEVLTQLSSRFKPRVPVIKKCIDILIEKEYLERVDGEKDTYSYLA
Hits are given with their value; - = inactive. The full list was thinned out, with hits kept by preference.

SMILES	ROC1-CUL1 inh
COc1ccc2ccc(OC)c(/C=C3\SC(=O)N(Cc4ccc(F)cc4)C3=O)c2c1	-
CCNc1ncc(-c2cc(C(=O)N3CCCC3C)c3cccc(C)c3n2)cn1 (configuration not stated)	-
CCCc1nn2c(=O)cc(N3CCCCC3)nc2s1	-
O=C(Nc1ccccc1)C1=C(N2CCOCC2)c2ccccc2S1(=O)=O	-
COc1ccc2c(c1)=CC(=Cc1sc(=S)[nH]c1O)C(=O)N=2	-
CCOc1cccc(CNc2ccc(O)cc2)c1OCc1ccccc1	97
CSc1cccc(NS(=O)(=O)c2ccc3c(c2)C(=O)C(C(=O)N2CCCCCC2)C=N3)c1 (configuration not stated)	-
O=C1c2ccccc2C(=O)C12OC(c1ccc(F)cc1)C1(C(=O)c3ccccc3C1=O)C2c1ccc(Br)cc1 (configuration not stated)	-
CSc1ccc(CC2(CCC(=O)N3CCC(c4ccc(F)cc4)C3)CCC(=O)N2)cc1 (configuration not stated)	-
O=S(=O)(O)c1ccc2ncccc2c1	-
Cc1nc(SCC(=O)c2ccc(Cl)cc2)c(C#N)c2c1CCCC2	-
CC(C)n1c(=O)[nH]c(=O)c2cc([N+](=O)[O-])cnc21	-
CCOC(=O)c1sc2ncc([N+](=O)[O-])cc2c1N=CN(C)C	-
COc1ccc(CC(=O)Nc2ccc(S(=O)(=O)Nc3cc(OC)nc(OC)n3)cc2)cc1	35
N=c1c2sc3nc(-c4cccs4)cc(C(F)(F)F)c3c2ncn1N	39
COC(=O)c1c(NC(=O)CC2Nc3ccccc3NC2=O)sc2c1CCCC2 (configuration not stated)	-
Cc1ccc(-c2cc(C(=O)Nc3sc4c(c3C(N)=O)CCC(C(C)(C)C)C4)c3ccccc3n2)o1 (configuration not stated)	-
Cc1cccc(NC(=O)COc2ccc(Cl)cc2C=C2C(=O)NC(=S)NC2=O)c1	-
O=C1NC(=S)N=C1Cc1ccc(-c2cc(C(=O)O)ccc2Cl)o1	-
CCCCc1nc2sc3nncc(N4CCOCC4)c3c2c2c1CCCC2	-
Cc1c(/C=C2\C(=N)N3N=C(C(F)(F)F)SC3=NC2=O)c2ccccc2n1Cc1ccc(F)cc1	-
CC1(C)CC(=O)/C(=C\c2ccccc2)C(C)(C)N1	25.0
Cc1ccc(N2C(=O)/C(=C\c3ccc(-c4ccc(Cl)c(C(=O)O)c4)o3)C(=O)NC2=S)cc1	63
CCCOC(=O)c1cccc(N=C2NC(=O)/C(=C\c3cc(C(C)C)c(OC)cc3C)S2)c1	-
COc1ccc(N2C(=O)/C(=C/c3cc(C)n(-c4ccc(NC(C)=O)cc4)c3C)C(=O)NC2=S)cc1	-
SMILES	ROC1-CUL1 inh
O=C1c2ccccc2C(=O)C1(O)O	46
CCC(=O)N1CCc2cc(S(=O)(=O)NC(CC(C)C)C(=O)NCCc3ccccc3)ccc21 (configuration not stated)	-
O=C(c1ccccc1)c1coc2cc(Br)c(O)c(Br)c12	-
CCc1ccccc1NC(=O)CC1Nc2ccccc2NC1=O (configuration not stated)	-
O=C(OCc1ccccc1)c1ccccc1Cl	-
O=c1[nH]c(-c2ccccc2)nc(O)c1-c1ccccc1	-
CCCC(=O)Nc1ccccc1C(=O)OC	-
CCOc1cc(-c2ccc(O)cc2)cc(=O)c2c(C)oc(C)c12	-
CCN1C(=O)/C(=C/c2ccc(F)c(Br)c2)SC1=S	-
O=C(N/N=C/c1cc(Cl)cc(Cl)c1O)c1cc(O)cc(O)c1	-
C=CCN1C(=O)/C(=C\c2cccc(OC)c2OC)C(=O)NC1=S	-
O=C1Nc2ccccc2C(=O)C1Sc1ccccc1 (configuration not stated)	-
COc1cccc(/C=C2/C(=O)NC(=O)N(c3cc(C)cc(C)c3)C2=O)c1O	-
Oc1ccc(NCc2ccccc2OCc2ccc(Cl)cc2)cc1	-
C#CCOc1ccc(/C=c2\sc3n(c2=O)C(c2ccc(F)cc2)C(C(=O)OCC)=C(c2ccccc2)N=3)cc1 (configuration not stated)	-
Cc1cccc2c(C(=O)O)cc(-c3ccc(-c4ccccc4)cc3)nc12	-
COc1ccc(N2C(=O)/C(=C\c3ccc(OC(=O)c4cccs4)c(OC)c3)SC2=S)cc1	-
COc1ccc(-c2c(-c3ccccc3)c3cc4c5c(oc4cc3oc2=O)CCCC5)cc1	-
O=C1C(Br)=CC2=C(c3ccccc3C(=O)O)C3C=C(Br)C(=O)C(Br)C3OC2=C1Br (configuration not stated)	117
O=C1S/C(=C\c2ccccc2C(F)(F)F)C(=O)N1c1ccc(Cl)cc1	-
Cc1ccc2c(c1)C(=O)C(C(c1ccc(Cl)cc1Cl)C1C(=O)Oc3ccc(C)cc3C1=O)C(=O)O2 (configuration not stated)	56
O=C1C(=O)c2c(C(=O)c3ccccc3)coc2C=C1Br	104
Cn1cccc1/C=C/c1cc(Br)c(/C=C/c2cccn2C)cc1Br	94.9
CCOc1cc(-c2ccc(O)c(O)c2)cc(=Nc2ccc(Br)cc2)c2c(C)oc(C)c12	49.7
Cc1cc(C)cc(N2C(=O)NC(=O)/C(=C/c3ccc(-c4cccc(C(=O)O)c4)o3)C2=O)c1	85
SMILES	ROC1-CUL1 inh
CC(=O)c1ccccc1C(=O)N1CCCC(CO)(Cc2ccccc2)C1 (configuration not stated)	-
Nc1c(Br)ccc2nsnc12	103.8
COc1cc(/C=C2\C(=O)NC(=O)N(c3cc(C)cc(C)c3)C2=O)cc(Br)c1O	-
CCn1cc(CNC(=O)c2ccc(C3CCCN3C3CCOCC3)s2)cn1 (configuration not stated)	-
CCOc1ccc(NC(=S)Nc2ccc3nsnc3c2)cc1	50.7
O=C(N/N=C/c1ccc(-c2cccc(C(=O)O)c2)o1)Nc1ccc(Cl)cc1	-
Cc1nn(Cc2ccccc2)c2nc(-c3ccccc3OCC(N)=O)[nH]c12	-
CCCC1CCc2c(sc(NC(=O)c3cc(C)on3)c2C(N)=O)C1 (configuration not stated)	-
COC(=O)c1cc(CNC(=O)[C@@H]2C[C@@H]3C=C[C@H]2C3)cc(NS(=O)(=O)c2ccccc2Cl)c1	-
COc1cc(Br)cc(/C=C2/C(=O)NC(=O)N(c3cc(C)cc(C)c3)C2=O)c1O	-
Cc1c(C(=O)O)cccc1-c1ccc(CC2=NC(=O)N(c3cccc(Cl)c3)C2=O)o1	-
CCN(CC)S(=O)(=O)Cc1ccc(Cl)c(Cl)c1	-
CCN(CC)c1ccc(/C=C2\SC(=S)N(N)C2=O)cc1	55
NC(=O)N=Nc1c(O)n(C2c3ccccc3C=Cc3ccccc32)c2ccccc12	-
Cc1cc(C)nc(NS(=O)(=O)c2ccc(NC(=O)c3ccc(Cl)cc3Cl)cc2)n1	-
Cc1cc(C)n(C(=O)c2cn(C)nc2C)n1	-
CCCOc1ccc(S(=O)(=O)NNC(=O)COc2ccccc2C)cc1	-
O=C(N1CCCC1)C1(c2ccccc2)CCCC1	-
O=C(NCCCc1ccccc1)C1CCCCC1	-
COc1cccc(C(=O)N=C2Cc3cc(OC)ccc3OC2=O)c1	-
CC(C)(C)Nc1ccc(Br)cc1	-
Cc1ccc(C(=O)c2coc3ccc(Br)cc3c2=O)cc1	-
